# Reference: PubChem BioAssay (Tox21)
# Several values for one entry are separate records, joined by “and”; a condition that tells them apart may be missing. Equal entries are not always repeated. Inconclusive results are not listed. Where a call stands in place of a potency, no number is given. More than one record can exist for a structure, and the calls need not agree. Activity calls are given as the source filed them. Unless noted, calls follow the shape of the full dose curve.
# How the values were obtained:
# [1] = Nuclear factor erythroid 2-related factor 2/antioxidant responsive element (Nrf2/ARE) small molecule agonists: qHTS cell viability counter screen in human keratinocytes (AID 1919968; active = well fitted curve in the direction sought with a large enough effect in the repeat runs; an effect the other way counts as inactive or inconclusive; also: nearly all actives have a fitted effect of over 55% in size; also: potency is read from the fitted curve at half-maximal effect)
# How it was run: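 Fluorescence read-out from CellTiter-Fluor after 1 h at 37 C. Wells held HaCaT-derived ARE-luciferase reporter cells (1,500/well) treated 23 h with DMSO-dissolved compounds. Run in the same wells as the luciferase agonist read.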
# [2] = target: Gonadotropin-releasing hormone receptor (Homo sapiens) (UniProt P30968); assay: Human gonadotropin-releasing hormone receptor (GnRHR) small molecule agonists, calcium flux assay in GnRHR-HEK293 cells (AID 1920063); also: nearly all actives have a fitted effect of over 35% in size
# How it was run: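 Calcium-dye fluorescence, Ex/Em=480/540, recorded every 1 sec over 3 min after compound addition to GnRHR-HEK293 cells. Cells had been seeded 18 hours earlier and dye-loaded for 1 hour at 37 C. Fifteen concentrations, triplicates.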
# [3] = G protein-coupled receptor (GPCR) small molecule agonists, calcium flux assay: HEK293 wild type cell line counter screen (AID 1920065)
# How it was run: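 Agonist mode; 18 h seeding at 37 C, 1 h dye load at 37 C; compounds pinned from DMSO, ATP as positive control; kinetic fluorescence 480/540 nm, 3 min, 1 s reads; 15 concentrations, triplicate.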
# [4] = p53 small molecule agonists, cell-based qHTS assay with human liver microsomes (AID 1963577);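 also: p53 response element beta-lactamase reporter cells with liver microsomes plus NADPH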
# How it was run: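 16 h, 37 C exposure of p53RE-bla cells to compounds with human liver microsomes and NADPH (0.5 mg/mL final each); detection via LiveBLAzer mixture, 2 h dark at room temperature.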
# [5] = p53 small molecule agonists, cell-based qHTS assay with rat liver microsomes (AID 1963578)
# How it was run: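 With rat liver microsomes and NADPH present (0.5 mg/mL final each), p53RE-bla cells are treated with compound for 16 h at 37 C. LiveBLAzer detection mixture is then applied for 2 h at room temperature in the dark.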
# [6] = p53 small molecule agonists, cell-based qHTS assay with human liver microsomes: qHTS cell viability counter screen (AID 1963579); also: nearly all actives have a fitted effect of over 45% in size
# How it was run: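 In this multiplexed counter screen, the reporter plates were subsequently treated with CellTiter-Glo so that cell viability, reflected by luminescence, could be recorded for p53RE-bla cells dosed 16 h with compounds under microsomal activation (HLM and NADPH).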
# [7] = p53 small molecule agonists, cell-based qHTS assay with rat liver microsomes: qHTS cell viability counter screen (AID 1963580); also: nearly all actives have a fitted effect of over 45% in size; also: potency is read from the fitted curve at half-maximal effect
# How it was run: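 Counter screen for cytotoxicity under metabolic activation: rat liver microsomes and NADPH, 0.5 mg/mL final each, added with compounds to p53RE-bla HCT-116 cells; 16 h at 37 C, then ATP luminescence read.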
# [8] = p53 small molecule agonists, cell-based qHTS assay: qHTS cell viability counter screen (AID 1963581); also: nearly all actives have a fitted effect of over 45% in size; also: potency is read from the fitted curve at half-maximal effect
# How it was run: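 Cytotoxicity read-out: ATP-based luminescence (CellTiter-Glo, 30 min RT) measured in the same wells as the p53 reporter assay, HCT-116 p53RE-bla cells, 16 h compound exposure at 37 C.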
# [9] = p53 small molecule agonists, cell-based qHTS assay (AID 1963582; active = well fitted activation curve with a large enough effect in the signal ratio in the repeat runs, not every such curve was filed as active; the % refers to the signal ratio; also: potency is read from the fitted curve at half-maximal effect)
# How it was run: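 Fluorescence intensity read-out of a beta-lactamase reporter under a p53 response element. Cells were exposed to DMSO-dissolved compounds for 16 h at 37 C, then developed with FRET substrate for 2 h at RT.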
# [10] = target: 5-hydroxytryptamine receptor 2A (Homo sapiens) (UniProt P28223); assay: 5-hydroxytryptamine receptor 2A (HTR2A) small molecule antagonists, cell-based qHTS assay (AID 1963586); also: nearly all actives have a fitted effect of over 45% in size; also: potency is read from the fitted curve at half-maximal effect
# How it was run: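 CHO cells stably expressing human HTR2A were plated for 18 h at 37 C, then loaded with calcium dye for 1 h. Compounds were preincubated 5 min at room temperature before DOI (4 nM solution) was added. Kinetic fluorescence was read for 3 min.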
# [11] = target: Muscarinic acetylcholine receptor M1 (Homo sapiens) (UniProt P11229); assay: Cholinergic receptor muscarinic 1 (CHRM1) small molecule antagonists, cell-based qHTS assay (AID 1963588); also: nearly all actives have a fitted effect of over 40% in size; also: potency is read from the fitted curve at half-maximal effect
# How it was run: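 Compounds were tested at 15 concentrations in three independent runs. Dye-loaded CHRM1-CHO cells were exposed 5 min at room temperature before stimulation by acetylcholine added at 50nM. Intracellular calcium was read kinetically on FDSS for 3 min.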
# [12] = target: Muscarinic acetylcholine receptor M1 (Homo sapiens) (UniProt P11229); assay: Cholinergic receptor muscarinic 1 (CHRM1) small molecule agonists, cell-based qHTS assay (AID 1963589); also: nearly all actives have a fitted effect of over 35% in size
# How it was run: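 Calcium flux read-out: kinetic fluorescence at 1 sec intervals after pin-tool compound addition to dye-loaded CHRM1-CHO cells (human M1). Agonist mode; 15 concentrations tested in triplicate independent runs.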
# [13] = cAMP Responsive Elements (CRE) small molecule agonists, cell-based qHTS assay (AID 1963590)
# How it was run: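 Beta-lactamase reporter readout: LiveBLAzer B/G FRET substrate, 2 h at room temperature, added after 3 h compound treatment of CRE-bla HEK 293T cells at 37 C/5% CO2.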
# [14] = cAMP Responsive Elements (CRE) small molecule antagonists, cell-based qHTS assay (AID 1963591; active = well fitted inhibition curve with a large enough effect in the signal ratio in the repeat runs, not every such curve was filed as active; the % refers to the signal ratio)
# How it was run: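 HEK293T CRE-bla; 18 h preincubation; compound pin-transfer; NKH477 0.25 uM final, 3 h, 37 C; LiveBLAzer FRET substrate 2 h RT.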
# [15] = target: Beta-2 adrenergic receptor (Homo sapiens) (UniProt P07550); assay: Adrenergic beta2 receptor (ADRB2) small molecule antagonists, cell-based qHTS assay (AID 1963592); also: series mostly up to about 92 µM; nearly all actives have a fitted effect of over 50% in size
# How it was run: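 Assay format: CHO-ADRB2 cells, 18-20hr seeding at 37C/5% CO2, then compound plus 1nM isoproterenol agonist mix for 0.5hr RT. Homogeneous time-resolved fluorescence cAMP detection after 1hr, expressed as 665/615 nm ratio.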
# [16] = target: Beta-2 adrenergic receptor (Homo sapiens) (UniProt P07550); assay: Adrenergic beta2 receptor (ADRB2) small molecule agonists, cell-based qHTS assay (AID 1963593);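 also: CHO cells stably overexpressing human ADRB2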
# How it was run: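 CHO cells stably over-expressing ADRB2 were plated overnight at 37C, then dosed with compounds plus a stimulation mix containing 100uM IBMX and 25uM Ro-20-1724 for 0.5hr at room temperature. cAMP was measured by HTRF competition, 1hr.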
# [17] = target: D(2) dopamine receptor (Homo sapiens) (UniProt P14416); assay: Dopamine D2 receptor (DRD2) small molecule agonists, cell-based qHTS assay (AID 1963594); also: nearly all actives have a fitted effect of over 35% in size
# How it was run: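 HEK293 cells stably expressing DRD2 were cultured 24 h at 37 C, then given Ro20-1724 (0.1 mM final) and compounds for 10 min at room temperature. NKH477 (200nM) was then added for 30 min. cAMP was read by HTRF.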
# [18] = target: D(2) dopamine receptor (Homo sapiens) (UniProt P14416); assay: Dopamine D2 receptor (DRD2) small molecule antagonists, cell-based qHTS assay (AID 1963595; active = well fitted inhibition curve with a large enough effect in the signal ratio in the repeat runs, with a control signal flat; the % refers to the signal ratio)
# How it was run: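 HEK293 cells stably expressing DRD2 were preincubated with 0.1 mM Ro20-1724, then with compound for 10 min at room temperature. Cells were stimulated with 200 nM NKH477 plus 12 nM quinpirole for 30 min, and cAMP was read by HTRF.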
# [19] = target: KiSS-1 receptor (Homo sapiens) (UniProt Q969F8); assay: Human kisspeptin (KISS1R) small molecule agonists, calcium flux assay in KISS1R-HEK293 cells (AID 1920064; active = well fitted curve in the direction sought with a large enough effect in the repeat runs; an effect the other way counts as inactive or inconclusive)
# How it was run: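 Calcium flux read-out: kinetic fluorescence at Ex/Em=480/540, 1 s intervals over 3 min, after pin-tool compound addition to dye-loaded KISS1R-HEK293 cells. Fifteen concentrations, triplicates.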
# [20] = target: 5-hydroxytryptamine receptor 2A (Homo sapiens) (UniProt P28223); assay: 5-hydroxytryptamine receptor 2A (HTR2A) small molecule agonists, cell-based qHTS assay (AID 1963587); also: nearly all actives have a fitted effect of over 30% in size
# How it was run: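 HTR2A-CHO cells, plated 18 h at 37 C/5% CO2, dye-loaded 1 h at 37 C; compounds in DMSO added by pin tool (agonist mode). Intracellular calcium flux read as kinetic fluorescence on FDSS over 2 min at 1 s intervals.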
# Sequence of Muscarinic acetylcholine receptor M1 (Homo sapiens) (P11229 whole entry, looked up): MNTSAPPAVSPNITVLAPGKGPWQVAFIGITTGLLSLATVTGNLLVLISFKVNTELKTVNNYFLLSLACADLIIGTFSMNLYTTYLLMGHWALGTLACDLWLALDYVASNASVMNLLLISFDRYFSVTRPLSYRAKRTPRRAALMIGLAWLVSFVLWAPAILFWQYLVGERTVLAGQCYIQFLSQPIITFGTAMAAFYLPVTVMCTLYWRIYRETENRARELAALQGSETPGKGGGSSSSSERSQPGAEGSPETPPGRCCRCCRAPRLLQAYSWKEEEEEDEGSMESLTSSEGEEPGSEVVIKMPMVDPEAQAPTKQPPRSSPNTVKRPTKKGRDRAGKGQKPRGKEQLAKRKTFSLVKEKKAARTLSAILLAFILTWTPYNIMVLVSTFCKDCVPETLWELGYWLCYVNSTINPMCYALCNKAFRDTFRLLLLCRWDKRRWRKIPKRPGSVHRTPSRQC
# Sequence of Beta-2 adrenergic receptor (Homo sapiens) (P07550 whole entry, looked up): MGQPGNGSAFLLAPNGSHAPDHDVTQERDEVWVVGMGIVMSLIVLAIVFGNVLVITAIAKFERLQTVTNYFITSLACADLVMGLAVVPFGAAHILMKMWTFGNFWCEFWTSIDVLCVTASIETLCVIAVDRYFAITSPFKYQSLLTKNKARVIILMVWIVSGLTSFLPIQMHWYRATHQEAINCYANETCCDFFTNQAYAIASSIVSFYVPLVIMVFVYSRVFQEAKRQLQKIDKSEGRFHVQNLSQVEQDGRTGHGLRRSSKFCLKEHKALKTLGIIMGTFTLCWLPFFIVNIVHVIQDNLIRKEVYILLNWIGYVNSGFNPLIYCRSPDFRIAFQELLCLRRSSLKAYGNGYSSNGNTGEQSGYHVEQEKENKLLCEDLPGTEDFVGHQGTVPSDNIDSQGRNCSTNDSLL
# Sequence of 5-hydroxytryptamine receptor 2A (Homo sapiens) (P28223 whole entry, looked up): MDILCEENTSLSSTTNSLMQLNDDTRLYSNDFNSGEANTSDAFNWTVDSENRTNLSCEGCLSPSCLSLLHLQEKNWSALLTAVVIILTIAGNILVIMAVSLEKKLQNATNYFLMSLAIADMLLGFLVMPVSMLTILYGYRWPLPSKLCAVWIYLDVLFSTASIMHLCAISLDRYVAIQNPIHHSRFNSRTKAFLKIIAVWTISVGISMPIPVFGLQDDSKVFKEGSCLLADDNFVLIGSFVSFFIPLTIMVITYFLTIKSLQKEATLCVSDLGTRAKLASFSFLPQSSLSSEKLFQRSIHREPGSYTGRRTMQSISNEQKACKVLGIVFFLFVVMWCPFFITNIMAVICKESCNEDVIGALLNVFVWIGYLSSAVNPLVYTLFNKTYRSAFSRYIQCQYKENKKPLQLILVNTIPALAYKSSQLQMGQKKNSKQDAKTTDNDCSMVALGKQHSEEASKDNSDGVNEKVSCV
# Sequence of D(2) dopamine receptor (Homo sapiens) (P14416 whole entry, looked up): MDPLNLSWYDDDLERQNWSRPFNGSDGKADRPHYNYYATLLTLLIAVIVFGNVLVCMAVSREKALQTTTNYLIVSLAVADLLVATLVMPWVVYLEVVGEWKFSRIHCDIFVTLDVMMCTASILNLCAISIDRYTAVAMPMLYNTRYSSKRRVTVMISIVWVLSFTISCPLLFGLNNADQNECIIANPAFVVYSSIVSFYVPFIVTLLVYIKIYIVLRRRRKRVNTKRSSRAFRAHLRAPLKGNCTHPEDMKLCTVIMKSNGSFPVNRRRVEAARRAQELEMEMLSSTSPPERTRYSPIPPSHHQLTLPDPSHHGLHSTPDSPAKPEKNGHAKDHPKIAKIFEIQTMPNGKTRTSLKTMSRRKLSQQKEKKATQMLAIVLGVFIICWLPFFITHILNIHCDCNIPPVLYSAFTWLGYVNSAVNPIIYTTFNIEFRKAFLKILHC
# Sequence of KiSS-1 receptor (Homo sapiens) (Q969F8 whole entry, looked up): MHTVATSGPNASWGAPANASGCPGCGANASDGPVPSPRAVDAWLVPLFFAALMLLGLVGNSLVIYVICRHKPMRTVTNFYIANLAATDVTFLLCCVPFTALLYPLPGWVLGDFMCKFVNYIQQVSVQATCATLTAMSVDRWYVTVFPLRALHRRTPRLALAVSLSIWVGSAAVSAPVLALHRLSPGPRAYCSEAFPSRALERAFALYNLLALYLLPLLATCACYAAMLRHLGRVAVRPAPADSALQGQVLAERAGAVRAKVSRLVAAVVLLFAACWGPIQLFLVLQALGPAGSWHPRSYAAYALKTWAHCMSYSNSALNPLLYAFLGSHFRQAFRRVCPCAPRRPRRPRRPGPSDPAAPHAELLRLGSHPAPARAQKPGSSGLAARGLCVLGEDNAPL
# Sequence of Gonadotropin-releasing hormone receptor (Homo sapiens) (P30968 whole entry, looked up): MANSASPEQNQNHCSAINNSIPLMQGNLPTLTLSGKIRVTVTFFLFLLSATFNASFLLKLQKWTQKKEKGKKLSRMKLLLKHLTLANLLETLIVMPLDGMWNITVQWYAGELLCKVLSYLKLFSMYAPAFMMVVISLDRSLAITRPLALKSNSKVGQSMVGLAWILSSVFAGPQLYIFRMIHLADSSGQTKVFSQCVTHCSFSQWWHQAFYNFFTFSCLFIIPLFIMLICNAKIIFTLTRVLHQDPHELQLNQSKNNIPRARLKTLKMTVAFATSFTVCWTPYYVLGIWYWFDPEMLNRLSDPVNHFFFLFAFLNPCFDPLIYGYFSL
SMILES,Potency [1],Potency [2],Potency [3],Potency [4],Potency [5],Potency [6],Potency [7],Potency [8],Potency [9],Potency [10],Potency [11],Potency [12],Potency [13],Potency [14],Potency [15],Potency [16],Potency [17],Potency [18],Potency [19],Potency [20]
Oc1ccc(Cl)cc1,inactive,inactive,inactive,inactive,inactive,inactive,inactive,inactive,inactive,inactive,inactive,inactive,inactive,inactive,inactive,inactive,inactive,inactive,–,–
Cc1cc(N=Nc2ccccc2C)ccc1N,54.5 µM (active) and inactive,inactive,–,inactive,inactive,inactive,inactive,inactive,inactive,inactive,inactive,inactive,–,–,inactive,–,inactive,inactive,inactive,–
CC(c1ccc(O)cc1)c1ccc(O)cc1,inactive,inactive,inactive,inactive,inactive,inactive,inactive,inactive,38.2 µM (active),inactive,15.7 µM (active) and inactive,inactive,inactive,–,inactive,–,inactive,inactive,–,inactive
CN(N=O)C(N)=O,–,inactive,inactive,inactive,inactive,inactive,inactive,inactive,inactive,inactive,inactive,inactive,inactive,inactive,inactive,inactive,inactive,–,inactive,inactive
COC(=O)Nc1nc2ccccc2[nH]1,inactive,inactive,inactive,inactive,inactive,inactive,inactive,–,9.13 µM (active),inactive,inactive,–,inactive,–,inactive,inactive,inactive,inactive,–,inactive
CCCCCc1cc(O)cc(O)c1,inactive,inactive,–,inactive,–,inactive,inactive,–,inactive,inactive,inactive,inactive,–,inactive,–,inactive,inactive,inactive,inactive,inactive
FC(F)(F)c1ccc(Cl)cc1,–,inactive,inactive,inactive,inactive,inactive,inactive,inactive,inactive,inactive,inactive,inactive,inactive,inactive,inactive,inactive,inactive,inactive,inactive,inactive
CN(C)C(=S)S,9.89 µM (active) and 607 nM (active) and 27.3 µM (active),inactive,inactive,–,–,inactive,inactive and 8.08 µM (active),inactive,–,inactive,inactive,inactive,inactive,inactive,–,inactive,inactive,inactive,–,inactive
c1cc2c3c(cccc3c1)CC2,inactive,inactive,–,inactive,inactive,inactive,inactive,inactive,–,inactive,inactive,inactive,inactive,inactive,inactive,–,inactive,inactive,inactive,inactive
C[C@]12C=CC3=C4CCC(=O)C=C4CC[C@H]3[C@@H]1CC[C@@H]2O,inactive,–,inactive,–,–,inactive,–,inactive,–,–,–,–,–,–,inactive,inactive,inactive,inactive,inactive,–
CN1C(=O)CN=C(c2ccccc2)c2cc(Cl)ccc21,inactive,inactive,inactive,–,–,–,–,inactive,inactive,–,–,–,inactive,inactive,inactive,–,inactive,inactive,inactive,–
C=CCc1cc(OC)c2c(c1)OCO2,inactive,inactive,inactive,inactive,inactive,inactive,–,–,inactive,inactive,inactive,inactive,–,inactive,inactive,–,inactive,inactive,–,inactive
CNC(=O)N(C)c1nnc(C(C)(C)C)s1,inactive,inactive,inactive,inactive,inactive,inactive,–,–,inactive,inactive,inactive,inactive,inactive,inactive,inactive,–,inactive,inactive,–,inactive
COc1ccc(CO)cc1,inactive,inactive,inactive,inactive,inactive,–,–,inactive,inactive,inactive,inactive,inactive,inactive,inactive,inactive,inactive,inactive,inactive,–,inactive
[Cd+2].[Cl-].[Cl-],27.5 µM (active) and 43.3 µM (active),inactive,–,–,–,inactive,inactive,36.7 µM (active),–,inactive,inactive,inactive,inactive,–,inactive,–,inactive,inactive,inactive,inactive
Oc1c(Cl)c(Cl)c(Cl)c(Cl)c1Cl,30 µM (active),inactive,–,inactive,inactive,inactive,inactive,inactive,–,23.2 µM (active) and inactive,inactive,inactive,–,inactive,inactive,inactive,inactive,inactive,–,inactive
CC(Br)C(=O)O (configuration not stated),–,inactive,inactive,inactive,inactive,inactive,inactive,inactive,inactive,inactive,inactive,inactive,inactive,inactive,inactive,inactive,inactive,inactive,inactive,inactive
